Our source for the AC50 and activity, negative = inhibition values is PubChem BioAssay AID1851 (National Center for Advancing Translational Sciences (NCATS), 2009).

Out of some 16,000 compounds screened, about 5,100 (32%) were called active. Another 25% or so got no clear call; they are omitted. The list shows a part of the results. A number with no mark means an inactive call. The call rests on the fitted dose curve; in most records, active means well fitted curve in the direction sought with a large enough effect; inconclusive means small, poorly fitted or top-dose-only effect, or effect the other way; inactive means no such curve, though single readings can be large or run the other way.
On the % scale 0 is the no-effect control and ±100 the full control effect.

The target in the test is Cytochrome P450 3A4 (Homo sapiens) (UniProt P08684). Put plainly: Cytochrome panel assay with activity outcomes. The conditions noted are these: recombinant CYP, pro-luciferin dealkylation, luminescence, p450-cyp3a4; series mostly up to 57.1 µM.
Sequence of Cytochrome P450 3A4 (Homo sapiens) (P08684 whole entry, looked up): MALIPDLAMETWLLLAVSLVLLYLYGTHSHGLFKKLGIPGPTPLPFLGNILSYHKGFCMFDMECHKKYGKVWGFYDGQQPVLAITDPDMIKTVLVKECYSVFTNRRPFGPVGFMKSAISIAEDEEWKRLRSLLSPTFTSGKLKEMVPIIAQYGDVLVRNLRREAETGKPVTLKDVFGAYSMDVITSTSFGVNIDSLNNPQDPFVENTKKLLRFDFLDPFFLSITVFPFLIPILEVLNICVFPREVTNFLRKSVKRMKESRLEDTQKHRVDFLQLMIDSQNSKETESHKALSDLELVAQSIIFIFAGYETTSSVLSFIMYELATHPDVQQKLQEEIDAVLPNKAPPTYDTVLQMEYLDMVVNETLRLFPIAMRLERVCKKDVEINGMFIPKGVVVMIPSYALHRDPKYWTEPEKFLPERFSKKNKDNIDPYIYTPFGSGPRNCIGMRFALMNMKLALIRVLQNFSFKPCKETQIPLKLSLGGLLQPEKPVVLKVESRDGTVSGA
A word on the AC50: it is the midpoint of the concentration-response curve, whichever way the signal moves. `NC(N)=NC(=O)c1nc(Cl)c(N)nc1N`: the AC50 result was “inactive”.
Take `O=C(c1coc(=O)c2ccccc12)N1CCN(Cc2ccccc2)CC1`: the AC50 result was “inactive”.
`Cn1c(=O)[nH]c(=O)c2c1nc(NCCCO)n2CCCc1ccccc1`: the AC50 result is “inactive”.
For `CC1(C)C(=O)N(CCN2CCC(C(=O)c3ccc(F)cc3)CC2)c2ccccc21`, the AC50 is 15.8 µM (active).
Take `COc1cccc(-c2cncnc2-n2ccnc2)c1`: the AC50 was 0.316 µM (active).
The same measure, in the same setting: for `COC(=O)C(NNc1ccccc1)(NC(=O)c1ccccc1F)C(F)(F)F` (stereo not given) the value was 1.58 µM (active); for `Cc1noc(C)c1-c1ccc2ncnc(NCCN3CCOCC3)c2c1`, 12.6 µM (active).
In the case of `Cn1c(=O)c2c(ncn2CN2CCN(Cn3cnc4c3c(=O)n(C)c(=O)n4C)CC2)n(C)c1=O`, the activity, negative = inhibition was 3.42% [at 11.4 µM].
On to `Cn1nc(C(F)(F)F)c(/C=N/OC(=O)c2ccccc2Cl)c1SCc1ccc(Cl)cc1`, for which the AC50 is 7.08 µM (active).
Consider `COc1ccc2[nH]cc(CCNc3ncnc4ccc(-c5ccc6c(c5)OCO6)cc34)c2c1`, for which the AC50 was 2 µM (active).
The same measure, in the same setting: for `Cc1cccc(CSc2cccc3cccnc23)c1` the value was “inactive”.
On to `Cc1ccccc1-c1cc(N(C)Cc2ccco2)ncn1`, for which the AC50 entry is “inactive”.
For `CC(C)Cn1cnc2c(SCc3ccccn3)nc(N)nc21`, the activity, negative = inhibition was -22.1% [at 11.4 µM].
`Cc1cc(NC(=O)C2CCCC2)n(-c2nc3ccccc3[nH]2)n1`: the concentration at half-maximal activity (AC50) is 11.2 µM (active).
As to `COc1ccc(O[C@H]2C=C[C@@H](c3ccccc3)O[C@H]2COC(=O)CC/C(C)=N/O[C@@H]2O[C@H](COC(C)=O)[C@H](OC(C)=O)[C@H](OC(C)=O)[C@H]2OC(C)=O)cc1`, the AC50 is 5.01 µM (active).
As to `CN(C)S(=O)(=O)Oc1cccc(C(=O)Nc2ccccc2Cl)c1`, the activity, negative = inhibition is -12.3% [at 11.4 µM].
As for `O=C(O)CSSCC(=O)O`, the activity, negative = inhibition was -6.12% [at 11.4 µM].
As for `O=C1C(C2=NC(C(=O)O)C3C(=O)N(c4ccc(Cl)cc4)C(=O)C23)=C(O)c2ccccc21` (stereo not given), the AC50 entry was “inactive”.
For `Cc1cc(=O)c2ccccc2[nH]1`, the AC50 result is “inactive”.
As to `O=C(c1cnccn1)N1CCC[C@@]2(CCN(c3ccccn3)C2)C1`, the AC50 was 10 µM (active).
Turning to `CCC(C)NC(=O)C1CCCN(C(=O)NC2CCCCC2)C1` (stereo not given), the activity, negative = inhibition is 10.7% [at 2.29 µM].
Consider `COc1ccc(C/C(N)=N/OC(=O)Cc2ccccc2)cc1OC`, for which the AC50 is 3.16 µM (active).
In the case of `CCOCCCN1CC(C(=O)NCCc2ccc(C)cc2)CC1=O` (stereo not given), the AC50 was 15.8 µM (active).
On the same count and under the same terms, then `CCCCN(CC)C(=O)Cc1ccccc1OC`, with 15.8 µM (active); and `COc1ccc(/C=C/c2ccncc2)cc1`, with 1.58 µM (active); and `Nc1ccc(N2CCN(C(=O)c3ccco3)CC2)cc1`, with “inactive”.
For `COc1nc(Cl)nc(Cl)c1Cl` (tested in a mixture with another compound), the activity, negative = inhibition is 3.03% [at 11.4 µM].
For `COC(=O)c1cnn(C(=O)c2cc(OC)ccc2Br)c1N`, the AC50 was 28.2 µM (active).
As for `CCCc1cc2c(cc1NC(=O)c1ccccc1Cl)OCO2`, the AC50 was 2.24 µM (active).
Regarding `O=C(CCCn1c(=S)[nH]c2cc3c(cc2c1=O)OCO3)N1CCN(c2ccccc2)CC1`, the AC50 is 0.447 µM (active).
Regarding `CC(=O)c1ccc(-n2c(CCC(=O)O)ccc2-c2cccs2)cc1`, the AC50 result was “inactive”.
On the same count and under the same terms, then `Cc1ccc(C(=O)NN2CCOCC2)cc1`, with “inactive”.
As for `Cc1nc(CN2CCCCC2)c(O)c(=O)[nH]1`, the activity, negative = inhibition was -5.47% [at 11.4 µM].
On the same count and under the same terms, then `Cc1cc(=O)oc2cc(O)ccc12`, with -8.45% [at 25.6 µM].
Take `CCOC(=O)c1c(C)n(C)c2ccc(OC(=O)c3ccco3)cc12`: the AC50 was 15.8 µM (active).
The same measure, in the same setting: then `CCOC(=O)CSc1nc2ccccc2c(=O)n1CC1CCC(C(=O)NCc2ccco2)CC1` (stereo not given), with 5.01 µM (active); and `COc1ccccc1CNc1ncncc1-c1ccccc1OC`, with 0.2 µM (active).
Same read-out and setting: for `COC(=O)c1ccccc1NC(=O)C(CCS(C)(=O)=O)NC(C)=O` (stereo not given) the value was “inactive”.
Regarding `COc1ccc(CN(C(=O)Cc2cccs2)C(C(=O)NC2CCCC2)c2ccncc2)cc1` (stereo not given), the AC50 is 1 µM (active).
Same read-out and setting: then `O=C(CCN1C(=O)c2cccc3cccc(c23)C1=O)N1CCN(Cc2ccc3c(c2)OCO3)CC1`, with 1 µM (active).
`CCn1c(-c2nonc2NC(=O)c2ccccc2)nc2ccccc21`: the AC50 is 3.16 µM (active).
Regarding `COc1ccc(/C=N/NC(=O)CCCC(=O)NC2CCCCC2)cc1`, the AC50 was 12.6 µM (active).
With `COc1ccc2[nH]cc(CCNc3ccnc(-c4cccnc4)n3)c2c1`, the AC50 was 1.26 µM (active).
The same measure, in the same setting: for `O=C(N/N=C/c1cccnc1)c1ccc([N+](=O)[O-])cc1` the value was “inactive”.
On the same count and under the same terms, for `Brc1cc2c(cc1/C=N/Nc1nc(N3CCCC3)nc(N3CCOCC3)n1)OCO2` the value was 2.82 µM (active).
On the same count and under the same terms, for `COCCCNC(=O)C1C2C=CC3(CN(Cc4ccc(C)cc4)C(=O)C13)O2` (stereo not given) the value was 7.94 µM (active).
For `CCc1c(C(C)O)oc2ccc3c(C)cc(=O)oc3c12` (stereo not given), the activity, negative = inhibition was 7.59% [at 2.29 µM].
`CCOc1cc2[nH]c(=O)n(CCCC(=O)NCc3ccc(OC)cc3)c(=O)c2cc1OCC`: the AC50 was 2.51 µM (active).
Regarding `COC(=O)c1[nH]c(C)c(/C(O)=C2\C(=O)C(=O)N(CCN(C)C)C2c2cccs2)c1C` (stereo not given), the AC50 entry was “inactive”.
Same read-out and setting: then `Cn1c(O)c(C(C#N)=C2N=c3ccccc3=N2)c2ccccc21`, with 3.55 µM (active).
On the same count and under the same terms, for `O=[N+]([O-])c1cccc(-c2nc(-c3cccs3)c(-c3cccs3)[nH]2)c1` the value was 12.6 µM (active); for `CCCNC(=O)CC(NS(=O)(=O)c1ccc(Cl)cc1)c1ccco1` (stereo not given), 22.4 µM (active); for `O=C(NCC1CCCO1)c1cc(-c2ccc(Cl)cc2Cl)on1` (stereo not given), “inactive”.
Regarding `CC(=O)c1ccc(OC(=O)C2c3ccccc3Oc3ccccc32)cc1`, the activity, negative = inhibition was 10.9% [at 2.29 µM].
As to `CCC(=O)Nc1ccc(C(=O)CSc2nnc(-c3ccc(O)cc3)n2CC2CCCO2)cc1OC` (stereo not given), the concentration at half-maximal activity (AC50) was 14.1 µM (active).
Turning to `OCCN(Cc1ccccc1)Cc1cccc(Cl)c1Cl`, the activity, negative = inhibition is 9.74% [at 11.4 µM].
On to `CCC/C=C(\CCC)C(NC(=O)c1ccc(C(=O)OC)cc1)c1ccc(C(=O)OC)cc1` (stereo not given), for which the AC50 is 15.8 µM (active).
The same measure, in the same setting: then `O=C(CSc1nnc(-c2ccccc2)n1-c1ccccc1)c1cccs1`, with 7.08 µM (active); and `C/C(CCN1CCCCc2nc(C)c(C)cc21)=N\O[C@@H](C)CN1CCCCc2nc(C)c(C)cc21`, with 3.98 µM (active).
Turning to `CCCc1nnc(SCC(=O)N2CCCCC2)n1CCCOC`, the AC50 entry was “inactive”.
The same measure, in the same setting: then `Cc1cc(NC(=O)COC(=O)c2ccc(NS(=O)(=O)c3ccc(C)c(C)c3)cc2)no1`, with 5.01 µM (active).
On the same count and under the same terms, for `CCN(c1nc(N)c(C(=O)N=C(N)N)nc1Cl)C(C)C` the value was “inactive”.
With `O=C(O)C1=CCCNC1`, the AC50 entry is “inactive”.
On the same count and under the same terms, for `CC(C)NC(=O)N1CCC2(CC1)CCN(C(=O)c1cnccn1)CC2` the value was “inactive”; for `CCNc1ncc2nc(CCc3ccccc3)c(=O)n(C3CC3)c2n1`, 15.8 µM (active); for `O=C(c1ccc(S(=O)(=O)N2CCCCCC2)cc1)N1CCC(CN2C(=O)c3cccc4cccc(c34)C2=O)CC1`, “inactive”.
As for `NC(=O)c1ncn([C@@H]2O[C@@H](CO)[C@@H](O)[C@H]2O)c1O`, the AC50 entry was “inactive”.
For `Cc1ccc(-n2c3c(c(=O)[nH]c2=O)C(C(F)(F)F)(C(F)(F)F)NC(=O)N3)cc1`, the activity, negative = inhibition was -3.33% [at 2.29 µM].
`O=S(=O)(O)c1ccc(-c2nnc(-c3ccccn3)nc2-c2ccc(S(=O)(=O)O)o2)o1`: the activity, negative = inhibition was 6.48% [at 11.4 µM].
For `CCC[C@@H]1C[C@@]1(CCC)C(NC(=O)c1ccco1)c1ccc(Cl)cc1` (stereo not given in full), the AC50 is 12.6 µM (active).
Regarding `CC(C)CNC(=O)O`, the activity, negative = inhibition is -6.31% [at 11.4 µM].
In the case of `COCCn1c(=S)[nH]c2cc(C(=O)NC(C)C)ccc2c1=O`, the AC50 result was “inactive”.
The same measure, in the same setting: then `CC1(C)CC(=O)c2cn3ncnc3nc2C1`, with “inactive”.
Regarding `CS(=O)(=O)Nc1cccc(-c2nc(Nc3ccc(F)cc3)c3ccccc3n2)c1`, the AC50 is 6.31 µM (active).
Take `COc1ccc(CNc2cc(-c3ccccc3OC)ncn2)c(OC)c1`: the AC50 is 6.31 µM (active).
Take `CN(Cc1ccco1)c1ncncc1-c1ccccc1Cl`: the AC50 is 0.501 µM (active).
Consider `c1ccc(C[n+]2cccc(-c3cc4ccccc4[nH]3)c2)cc1`, for which the activity, negative = inhibition was -7.36% [at 11.4 µM].
As for `Cc1ccccc1NC1=NC(=S)N(c2ccccc2)C12CCOC(C)(C)C2` (stereo not given), the AC50 is 10 µM (active).
With `O=C1CS/C(=C\[N+](=O)[O-])N1c1ccc(OC(F)(F)F)cc1`, the AC50 result was “inactive”.
Same read-out and setting: for `O=c1cc(CO)oc(CN2CCCC2)c1O` the value was “inactive”.
Consider `COc1ccccc1CNC(=O)CCN1C(=O)COc2ccc(C)cc21`, for which the AC50 was 11.2 µM (active).
Turning to `O=c1n(-c2ccccc2)c(=O)n2n1CC[C@H]1/C(=N\OCc3ccccc3)[C@H]3O[C@@H]3[C@@H](O)[C@@H]12`, the activity, negative = inhibition was -7.77% [at 11.4 µM].
On to `COC(=O)C1CSC(C(=O)OC)N1C(=O)Nc1ccccc1` (stereo not given), for which the AC50 result was “inactive”.
On the same count and under the same terms, for `CNc1ccnc(-c2ccccc2CN(C)C)n1` the value was “inactive”; for `O=C(O)c1cccnc1`, “inactive”; for `O=c1c2cnn(-c3ccccc3)c2nnn1/N=C/c1cccnc1`, “inactive”.
The same measure, in the same setting: then `COc1cccc(/C=c2/s/c(=C(\C#N)C(=O)N3CCOCC3)n(-c3ccccc3)c2=O)c1`, with “inactive”.
`COCCCn1c(=S)[nH]c2ncccc2c1=O`: the AC50 entry was “inactive”.
Consider `CCN1C(=O)[C@H]2[C@H]3[C@H](O)[C@H](O)C/C(=N/NC(=O)OCc4ccccc4)[C@H]3CC[C@@H]2C1=O`, for which the activity, negative = inhibition was -12.4% [at 11.4 µM].
For `CCn1nc(C)c(NC(=O)/C=C/c2cnn(C)c2C)c1C`, the AC50 entry is “inactive”.
For the molecule `O=C(O)CCSCc1ccccc1`, the activity, negative = inhibition was -12.2% [at 11.4 µM].
On to `O=C(CCl)Nc1ccc(Oc2cnc3ccccc3n2)cc1`, for which the concentration at half-maximal activity (AC50) was 14.1 µM (active).
Take `CN(C)c1ccc2nc3c(C(=O)O)cc(=O)c(O)c-3oc2c1`: the activity, negative = inhibition is -10.3% [at 11.4 µM].
In the case of `CC(C)NC[C@@H](O)COc1cccc2ccccc12`, the AC50 result is “inactive”.
With `Cc1cc(C)c(C#N)c(Oc2ccccc2)n1`, the activity, negative = inhibition was -18.2% [at 11.4 µM].
